Source: PubChem BioAssay (National Center for Advancing Translational Sciences (NCATS))
BAZ2B block: blocks human BAZ2B; AID 504333; Potency, µM (titrated, usually from 114 µM), for inactives: at the top dose activity change, negative = inhibition, most hits filed as inhibitors; 4.4% of 360,000 active; AlphaScreen BAZ2B-H3K14Ac peptide displacement; Q9UIF8; further: potency means the concentration at half of the fitted maximal effect; on the % scale 0 is the no-effect control and ±100 the full control effect; nearly all actives have a fitted effect of over 60% in size
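Complex of BAZ2B and biotin-H3K14Ac (50 nM apiece) forms over 30 min at RT, then faces library compounds up to 110 uM for another 30 min; AlphaScreen beads added, 20 min dark incubation, luminescence read.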
G9a block: blocks human histone lysine methyltransferase G9a. Q96KQ7. G9a H3K9 monomethylation, AlphaScreen, 2 h. Potency, µM (series often up to 102 µM), for inactives: at the top dose activity, negative = inhibition, usual class: inhibitors. 8.8% of 350,000 active. AID 504332; further: potency means the concentration at half of the fitted maximal effect; on the % scale 0 is the no-effect control and ±100 the full control effect; nearly all actives have a fitted effect of over 75% in size
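Enzyme 20 nM + cpd, 15 min RT; add b-H3K9 pep 500 nM / SAM 20 uM; 2 h RT; anti-H3K9me1 Ab 0.5 ug/mL + SA donor / anti-rabbit acceptor beads 20 ug/mL each, 10 min; AlphaScreen read.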
PI5P4K alpha inh: blocks human PI5P4K alpha kinase activity; 1.2% of 330,000 active; max response, %; PI5P4Kalpha enzyme, ADP-Glo luminescence, 60 min; active compounds read low; P48426; active means max response of -50% or lower; inconclusive means between -30% and -50%; inactive means -30% or higher; further: value at the top dose of about 77 µM; on the % scale 0 is the no-effect control and ±100 the full control effect
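Quantitative HTS of the MLSMR library against PI5P4Kalpha with substrate. ATP added last at 5 microM final; room temperature, 60 minutes. Remaining ATP depleted, ADP converted and read as luminescence.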
PLK1 PBD block: blocks phosphopeptide binding to human PLK1 polo-box domain. Potency, µM, inactives show max response, negative = inhibition, most hits filed as inhibitors. 2.8% of 360,000 active. Plk1 PBD binding of FITC phosphopeptide, fluorescence polarization. AID 720504. P53350; further: potency means the concentration at half of the fitted maximal effect; series mostly up to about 57 µM; on the % scale 0 is the no-effect control and ±100 the full control effect; nearly all actives have a fitted effect of over 65% in size
JMJD2A Tudor inh: inhibitors of human JMJD2A Tudor domain; O75164; AlphaScreen JMJD2A-Tudor / H3K4me3 peptide binding; Potency, µM (titrated, usually from 114 µM), inactives show top-dose activity change, negative = inhibition, usual class: inhibitors; 4.4% of 390,000 active; further: potency means the concentration at half of the fitted maximal effect; on the % scale 0 is the no-effect control and ±100 the full control effect; nearly all actives have a fitted effect of over 50% in size
Target sequence (O75164 whole entry, looked up, the tested form may be a part): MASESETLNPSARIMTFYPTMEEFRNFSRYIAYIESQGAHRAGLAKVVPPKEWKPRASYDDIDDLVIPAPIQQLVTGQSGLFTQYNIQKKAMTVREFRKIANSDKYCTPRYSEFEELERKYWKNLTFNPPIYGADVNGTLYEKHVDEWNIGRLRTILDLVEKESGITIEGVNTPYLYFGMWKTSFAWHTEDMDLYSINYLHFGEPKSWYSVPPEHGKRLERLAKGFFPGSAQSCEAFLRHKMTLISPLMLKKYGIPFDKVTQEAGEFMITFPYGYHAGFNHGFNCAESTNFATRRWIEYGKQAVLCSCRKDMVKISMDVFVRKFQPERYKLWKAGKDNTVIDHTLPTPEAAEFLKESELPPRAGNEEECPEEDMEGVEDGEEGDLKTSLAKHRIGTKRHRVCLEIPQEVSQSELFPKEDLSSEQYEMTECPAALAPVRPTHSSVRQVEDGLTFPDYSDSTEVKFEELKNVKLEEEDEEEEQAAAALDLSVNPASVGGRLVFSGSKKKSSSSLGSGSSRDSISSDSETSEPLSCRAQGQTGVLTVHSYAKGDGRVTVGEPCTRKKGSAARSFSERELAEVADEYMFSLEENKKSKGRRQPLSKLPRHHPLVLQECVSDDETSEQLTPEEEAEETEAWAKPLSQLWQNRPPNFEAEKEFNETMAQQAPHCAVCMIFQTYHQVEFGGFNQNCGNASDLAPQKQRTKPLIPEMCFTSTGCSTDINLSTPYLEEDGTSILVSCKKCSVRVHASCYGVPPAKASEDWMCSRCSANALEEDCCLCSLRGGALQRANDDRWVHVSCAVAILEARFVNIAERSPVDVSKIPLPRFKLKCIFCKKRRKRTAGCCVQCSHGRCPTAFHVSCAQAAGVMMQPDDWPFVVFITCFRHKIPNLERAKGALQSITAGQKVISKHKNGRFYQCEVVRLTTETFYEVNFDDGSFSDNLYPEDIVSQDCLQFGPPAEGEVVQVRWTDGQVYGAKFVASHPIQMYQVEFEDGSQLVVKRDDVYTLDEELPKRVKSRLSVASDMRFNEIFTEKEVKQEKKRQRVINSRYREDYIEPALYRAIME
HP1b binding inh: blocks HP1-beta chromodomain binding to methylated histone tails; AlphaScreen HP1-beta / biotin-H3K9me3 peptide binding; AID 540317; Potency, µM (doses to about 114 µM), for the others: at the highest dose activity change, negative = inhibition, actives largely listed as inhibitors; P83916; 0.56% of 390,000 active; further: potency means the concentration at half of the fitted maximal effect; nearly all actives have a fitted effect of over 70% in size
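HP1-beta protein (50 nM final) preincubated 30 min at room temperature with biotinylated H3(1-18)K9me3 peptide (50 nM) in PBS pH 7.4, 0.01% Tween-20, then compound added for 30 min. AlphaScreen streptavidin donor/nickel chelate acceptor beads (10 ug/mL final), 30 min dark, luminescence read.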
An asterisk follows results filed as active; ? = inconclusive; nt = no result given; ! = not active in a repeat; [ ] = dose if it differs, or a comment. A selection: hits, their analogues and other compounds. The true share with any hit is near 12%. Unless noted, the call rests on the fitted dose curve; in most records, active means well fitted curve in the direction sought with a large enough effect; inconclusive means small, poorly fitted or top-dose-only effect, or another doubt; inactive means no such curve, though single readings can be large; an effect the other way counts as inactive or inconclusive.

SMILES	BAZ2B block	G9a block	PI5P4K alpha inh	PLK1 PBD block	JMJD2A Tudor inh	HP1b binding inh
CC(O)(Cc1ccccn1)Cc1ccccn1	nt	nt	9.9	-7.7%	-14.5%	-9.6%
Nc1ncnc2c1ccn2[C@H]1CN(Cc2ccc(Cl)cc2)C[C@@H](CO)O1	nt	nt	7.0	-4.5%	nt	nt
CCCN1C(=O)/C(=C/c2ccc(N3CCCC3)c(C)c2)NC1=S	35.5µM*	-48.5%[0.0925 µM]	1.2	43.4%	35.5µM*	?
O=C(CSc1ncnc2scc(-c3ccccc3)c12)Nc1ccc(C(=O)O)cc1	-12.8%	nt	-84.6*	-3.5%	5.8%	18.3%
O=C(Nc1ccc(F)cc1F)N1CCCC(c2nc(-c3ccc(F)cc3)no2)C1 (configuration not stated)	-8.5%	0.6%	0.5	11.9µM*	-21.3%	-5.8%
CCCCNc1c2c3c(cccc3n(C)c1=O)C(=O)c1ccccc1-2	26.3%	87.7%[59 µM]	nt	2.38µM*	40.3%	66.1%
CC(=O)N(C)c1ccc(NS(=O)(=O)Cc2ccccc2)cc1	5.8%	56.2µM*	-4.5	-17.6%	-0.8%	11.0%
Cc1nc(-c2cccc(NC(=O)Nc3ccc([N+](=O)[O-])cc3)c2)no1	?	-35.6%[59 µM]	nt	nt	?	-1.5%[57 µM]
CN(C)c1ccc(C=Cc2ccnc3c(O)cccc23)cc1	nt	nt	0.3	14.7%	nt	nt
C[C@@H]1NC(=O)c2cc([N+](=O)[O-])cc(I)c2NCCCC[C@@H](C(N)=O)NC(=O)[C@H](CCC(=O)O)NC1=O	-33.3%	39.8µM*	-3.0	-11.8%	-16.9%	9.6%
CCc1ccc(CN2CCC(Oc3cc(C(=O)NC4CC4)ccc3OC)CC2)cc1	nt	nt	-6.1	-8.7%	nt	nt
CN(Cc1ccccc1F)Cc1cc(=O)oc2cc(O)c(Cl)cc12	3.6%	?	-63.4*	-20.5%	-2.1%	-8.3%
C=C(C)Cn1c(=O)c2c(nc3n2CCN3c2ccc(F)cc2)n(C)c1=O	-26.7%	?	nt	nt	-30.3%	1.7%
COc1ccc(/C=C2/C(=O)ON=C2c2ccccc2)cc1OC	?	7.4%[0.501 µM]	-59.0*	1.89µM*	79.4µM*	3.8%
COc1ccc(-c2csc(NCc3ccco3)n2)cc1C	44.7µM*	?	9.4	-2.3%	?	?
COc1ccc(CN(Cc2ccco2)c2cnc(S(C)(=O)=O)nc2C(=O)Nc2ccc(F)cc2)cc1	-22.8%	?	nt	nt	-28.1%	19.6%
CCCCN(C)C(=O)CN1C(=O)CCn2nc(-c3cn(C)c4ccccc34)cc21	-34.1%	11.9%[59 µM]	nt	nt	-17.9%	2.1%[57 µM]
COC(=O)c1scc(-c2ccc(C)cc2)c1S(=O)(=O)N1CCN(c2ccc(F)cc2)CC1	-29.0%	?	nt	nt	-28.3%	?
COc1ccc(NC(=O)Nc2ccc(N(C)C)cc2)cc1	?	3.55µM*	-11.6	-5.5%	-34.9%	?
COc1cc(N2Cc3ccccc3C2)ccc1C=O	-2.5%	31.6µM*	-15.4	?	-23.3%	9.8%
CC(C)C(=O)NC(c1ccc(N(C)C)cc1)c1c(O)ccc2ccccc12 (configuration not stated)	-25.8%	2.24µM*	1.8	-0.7%	-22.8%	60.1%
CC(C)NC(=O)N(C)C[C@H]1Oc2ncc(Br)cc2C(=O)N([C@H](C)CO)C[C@@H]1C	nt	nt	-5.3	-1.7%	nt	nt
CCn1c(=O)c2ccccc2n2c(SCC(=O)NCc3cccs3)nnc12	9.8%	3.8%[12.7 µM]	nt	4.0%	-6.4%	35.7%
COc1cccc(CNC(=O)Nc2cc(C(=O)NCc3cccc(F)c3)ccc2N2CCCC2)c1	-13.4%	-2.7%[59 µM]	nt	nt	-8.9%	14.8%
CCOC1=C/C(=C/c2c(N)n3nc(-c4ccccc4)sc3nc2=O)C=CC1=O	39.8µM*	39.8µM*	-83.4*	19.8%	-32.2%	1.1%
SMILES	BAZ2B block	G9a block	PI5P4K alpha inh	PLK1 PBD block	JMJD2A Tudor inh	HP1b binding inh
Cc1ccccc1C1=C/C(=C(\SS/C(C(=O)c2ccc(OCC(=O)O)c(Cl)c2Cl)=C2\C=C(c3ccccc3C)SS2)C(=O)c2ccc(OCC(=O)O)c(Cl)c2Cl)SS1	nt	nt	-98.1*	16.8µM*	28.2µM*	20µM*
O=C1CN(S(=O)(=O)c2cc(Br)ccc2Br)CCN1	nt	nt	0.5	-3.4%	-11.0%	36.5%
Cc1ccc(S(=O)(=O)N2[C@@H](c3ccc(Cl)cc3)C(C(=O)O)=CC[C@H]2c2cccc(Cl)c2)cc1	7.1%	12.3%[2.33 µM]	1.8	23.8µM*	-19.4%	10.5%
Cn1c(=O)c2c(nc(SCC(=O)O)n2Cc2cccc(C(F)(F)F)c2)n(C)c1=O	4.5%	14.1µM*	0.0	-6.2%	-27.3%	47.1%
Cc1ccc(C(=O)C(OC(=O)CNC(=O)COc2ccccc2C)c2ccccc2)cc1 (configuration not stated)	nt	nt	nt	nt	-12.3%[57.1 µM]	13.8%[57 µM]
O=C(NCCCN1CCCCC1)C1CCN(c2ncnc3c2nc2n3CCCCC2)CC1	-18.0%	-6.6%	-8.3	26.7µM*	?	5.6%
CCCNC(=O)c1ccccc1SCc1c(C)noc1C	79.4µM*	25.1µM*	0.6	-2.5%	0.7%	52.8%
COc1ccc(CN2CCc3cc(OC)c(OC)cc3C2)cc1O	?	-138.2%[59 µM]	-0.4	3.1%	44.7µM*	?
COc1ccc2c(c1)CC/C(=C\c1ccc(OC)c(Cn3cccn3)c1)C2=O	-34.2%	?	0.8	-6.6%	-31.1%	-7.7%
COc1ccc2c(c1)/C(=C/c1cc(OC)c(OC)c(OC)c1)C(=O)N2	nt	nt	-9.4	-2.4%	-22.9%	11.2%
CCOC(=O)c1cnc(SC2CCc3ccccc3C2=O)nc1N (configuration not stated)	-2.6%	35.5µM*	1.3	26.7µM*	-19.8%[57.1 µM]	-11.4%
CC1CCC(C(=O)NC(C(=O)OCC(=O)c2ccccc2)C(C)C)CC1 (configuration not stated)	0.9%	0.7%[59 µM]	nt	nt	-5.5%	42.0%
CN(C)c1ccc(Cl)c(NC(N)=S)c1	nt	nt	-4.7	-18.6%	nt	nt
C/C=C/c1ccc(OCC(O)CNCCc2ccc(OC)cc2)c(OC)c1 (configuration not stated)	56.2µM*	7.94µM*	1.7	-4.5%	20µM*	?
